# Test results reported in PubChem BioAssay AID2561 (National Center for Advancing Translational Sciences (NCATS), 2010).
# Results filed as inconclusive are left out. Entries that show only a call come without a potency. The source made the active and inactive calls. Calls come from the whole dose curve; as a rule, active = well fitted inhibition curve with a large enough effect; inconclusive = small, poorly fitted or top-dose-only effect, or effect the other way; inactive = flat fitted curve, though single readings scatter.
# Molecular target: Pyruvate kinase (Leishmania mexicana) (UniProt Q27686)
# Assay: Confirmation Assay for Inhibitors of Leishmania Mexicana Pyruvate Kinase (LmPK): for Probe SAR
# Method in brief: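 Coupled luminescent assay: ATP produced by LmPK (0.1 nM) from ADP (0.1 mM, ~10-fold below Km) and PEP (0.5 mM, at Km) after 1 h RT, detected with Kinase-Glo. Data scaled between no-enzyme and uninhibited controls.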
# Potency is the fitted concentration of half-maximal effect.
# Pyruvate kinase (Leishmania mexicana), sequence (Q27686 whole entry, looked up): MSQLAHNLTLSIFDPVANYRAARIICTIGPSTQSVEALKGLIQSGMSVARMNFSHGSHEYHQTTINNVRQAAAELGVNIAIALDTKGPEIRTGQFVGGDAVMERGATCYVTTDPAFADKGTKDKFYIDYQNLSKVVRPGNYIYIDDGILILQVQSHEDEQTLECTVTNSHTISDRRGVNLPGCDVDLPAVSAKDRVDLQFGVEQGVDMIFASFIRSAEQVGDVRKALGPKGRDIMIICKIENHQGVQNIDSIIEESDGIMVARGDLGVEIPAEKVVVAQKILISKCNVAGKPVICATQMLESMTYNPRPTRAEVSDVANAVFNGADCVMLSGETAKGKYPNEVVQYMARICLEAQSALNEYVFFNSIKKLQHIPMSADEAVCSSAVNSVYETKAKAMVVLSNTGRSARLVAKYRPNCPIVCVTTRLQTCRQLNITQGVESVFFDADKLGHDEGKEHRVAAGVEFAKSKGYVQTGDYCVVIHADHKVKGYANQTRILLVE
row,SMILES,Potency
1,Cc1sc(C)c2c1C(=O)NS2(=O)=O,inactive
2,CN(C)c1cccc(S(=O)(=O)N2CCN(S(=O)(=O)c3ccc4c(c3)OCCO4)CC2)c1,inactive
3,Cc1ccc(OC2=NS(=O)(=O)c3ccccc32)cc1,12.5 µM (active)
4,Cc1ccc(NS(=O)(=O)c2cccc(F)c2)cc1C,inactive
5,O=S1(=O)N=C(Oc2ccccc2Br)c2ccccc21,5.8 µM (active)
6,COc1ccc(NS(=O)(=O)c2ccccc2C(=O)O)cc1,inactive
7,Cc1ccc(NS(=O)(=O)c2ccc3c(c2)n(C)c(=O)n3C)cc1C,inactive
8,O=C1CCc2cc(S(=O)(=O)Nc3cccc(-c4ccccc4)c3)ccc2N1,inactive
9,O=C1c2ccccc2C(=O)N1c1cccc(O)c1,inactive
10,O=S1(=O)N=C(N2CCOCC2)c2ccccc21,inactive
11,O=C1CCc2cc(S(=O)(=O)Nc3ccncc3)ccc2N1,inactive
12,Nc1ccccc1OC1=NS(=O)(=O)c2ccccc21,inactive
13,O=C1NS(=O)(=O)c2cc3c(cc21)C(=O)NS3(=O)=O,inactive
14,Cc1ccc(NS(=O)(=O)c2ccc3c(c2)CCC(C)(C)O3)cc1C,inactive
15,COC(=O)c1ccc2c(c1)S(=O)(=O)NC2=O,inactive
16,Cc1ccc(NS(=O)(=O)c2ccc3c(c2)CCN(C(=O)C(F)(F)F)C3)cc1C,inactive
17,Cc1ccc(NS(=O)(=O)c2cccc(C(=O)O)c2)cc1C,inactive
18,COc1ccccc1OC1=NS(=O)(=O)c2ccccc21,4.31 µM (active)
19,Cc1ccc2nc(-c3ccc(C)o3)c(Nc3ccc(Cl)cc3)n2c1,inactive
20,Cc1ccc(NS(=O)(=O)c2cc3c(cc2Br)NC(=O)CO3)cc1C,inactive
21,O=S1(=O)N=C(Sc2cccc3cccnc23)c2ccccc21,2.91 µM (active)
22,O=S1(=O)N=C(Oc2ccccc2F)c2ccccc21,3.26 µM (active)
23,COc1ccc(Nc2c(-c3ccc(C)o3)nc3ccccn23)cc1,inactive
24,O=C(O)c1ccccc1OC1=NS(=O)(=O)c2ccccc21,1.63 µM (active)
25,CNc1cccc(S(=O)(=O)N2CCN(S(=O)(=O)c3ccc4c(c3)OCCO4)CC2)c1,inactive
26,COc1ccc(NS(=O)(=O)c2ccc3c(c2)CCC(=O)N3)cc1,inactive
27,Cc1ccccc1N(C)C1=N[S+](=O)([O-])c2ccccc21,inactive
28,Cc1ccc(Nc2c(-c3ccc(C)s3)nc3ccccn23)cc1,inactive
29,O=C1c2ccccc2C(=O)N1c1nccs1,inactive
30,Cc1ccc(NS(=O)(=O)c2ccc3c(c2)N(C)CCO3)cc1C,inactive
